# Experimental data as given in PubChem BioAssay (Tox21).
# Records with an inconclusive call do not appear. Active and inactive are the calls of the source. Calls come from the whole dose curve.
# Test: qHTS assay to identify small molecule agonists of the progesterone receptor (PR) signaling pathway - cell viability counter screen (AID 1346799); note: nearly all actives have a fitted effect of over 45% in size
# Settings: PR-UAS-bla HEK293T viability, CellTiter-Glo luminescence, 16 h; series mostly up to 92.4 µM; activity change, negative = cytotoxicity: at the top concentration
# Description: National Center for Advancing Translational Sciences [NCATS]
# NIH Chemical Genomics Center [NCGC]
# U.S. Environmental Protection Agency [EPA]
# National Institutes of Environmental Health Sciences [NIEHS]
# National Toxicology Program [NTP]
# U.S. Food and Drug Administration [FDA]
# Progesterone receptor (PR), a nuclear hormone receptor, plays an important role in development, metabolic homeostasis and reproduction. It is activated by the steroid hormone progesterone. Endocrine disrupting chemicals (EDCs) and their interactions with steroid hormone receptors like PR causes disruption of normal endocrine function. To identify the compounds that stimulate PR signaling, a PR-UAS-bla GripTite cell line i.e. PR-UAS-bla HEK293T (Invitrogen, Carlsbad, CA, USA) containing a beta-lactamase reporter gene under the control of an UAS response element was used to screen Tox21 10K compound library. The cytotoxicity of the Tox21 compound library against the PR-bla cell line was tested in parallel by measuring the cell viability using CellTiter-Glo assay in the same wells.
# Tox21 Assay Protocol Summary:
# PR-UAS-bla HEK293T cells were dispensed at 3,000 cells/5 uL of assay medium containing 2% charcoal stripped FBS per well into black wall/clear-bottom 1536-well plates using a Multidrop Combi (ThermoFisher Scientific, Waltham, MA) dispenser. After the assay plates were incubated at a 37C and 5% CO2 for 6 hr, 23 nL of compounds dissolved in DMSO, positive controls or DMSO only was transferred to the assay plate by a Pintool station (Kalypsys, San Diego, CA). The plates were incubated at 37C and 5% CO2 for 16 hr. Then 1 uL of LiveBLAzer B/G FRET substrate was added using a Flying Reagent Dispenser (FRD, Aurora Discovery, San Diego, CA), the plates were incubated at room temperature for 2 hours, and fluorescence intensity was measured by an Envision plate reader (PerkinElmer, Shelton, CT). For cell viability readout that measures cytotoxicity, 4 uL/well of CellTiter-Glo reagent was added into the assay plates using a FRD. After 30 min incubation at room temperature, the luminescence intensity in the plates was measured using a ViewLux (PerkinElmer) plate reader.
# % is set by controls: 0 for no effect and ±100 for the full control effect; potency is the fitted concentration of half-maximal effect.
Compound,"activity change, negative = cytotoxicity",Potency
CC(C)=CCC/C(C)=C/C(=O)O,-1.36% (inactive),
NS(=O)(=O)c1cc(C2(O)NC(=O)c3ccccc32)ccc1Cl (stereo not given),-2.52% [at 42.5 µM] (inactive),
CC(C)(O)c1ccccc1,,58.6 µM (active)
O=C(O)c1ccccc1-c1ccc(C(F)(F)F)cc1,7.97% [at 42.5 µM] (inactive),
NCCN1CCNC1=O,1.03% (inactive),
COC(=O)c1ccc(C(=O)OC)c(C(=O)OC)c1,0.0319% (inactive),
COc1cc(O)cc(O)c1,17.8% [at 42.5 µM] (inactive),
CC(C)(O)Cc1ccccc1,2.46% (inactive),
C=CCSCC1Nc2cc(Cl)c(S(N)(=O)=O)cc2S(=O)(=O)N1 (stereo not given),4.55% [at 42.5 µM] (inactive),
OCCN1C[C@H](O)[C@@H](O)[C@H](O)[C@H]1CO,6.32% [at 42.5 µM] (inactive),
C1CCCCCCCCCCC1,1.68% [at 19 µM] (inactive),
Cc1ccccc1C(=O)O,-5.2% (inactive),
CC(C)(C)CC(C)(C)N,14.8% (inactive),
NC(N)=NS(=O)(=O)c1ccc(N)cc1,6.92% [at 42.5 µM] (inactive),
NC(=O)CCCCC1CCSS1 (stereo not given),0.956% [at 42.5 µM] (inactive),
COc1cccc(Br)c1,-2.07% (inactive),
CSc1nc(NC2CC2)nc(NC(C)(C)C)n1,6.71% (inactive),
NS(=O)(=O)c1cc2c(cc1C(F)(F)F)NC(Cc1ccccc1)NS2(=O)=O (stereo not given),3.27% [at 42.5 µM] (inactive),
CCCOCC(C)OCC(C)O (stereo not given),-4.76% (inactive),
COCCOC(=O)CC#N,5.91% (inactive),

Compound,"activity change, negative = cytotoxicity",Potency
CCCCC1CCCCC(=O)O1 (stereo not given),5.76% (inactive),
CCCCCCCCCCCCCCCCCCOCC(O)CO (stereo not given),0% [at 42.5 µM] (inactive),
CC(=O)N[C@@H](CCC(N)=O)C(=O)O,-1.77% [at 42.5 µM] (inactive),
CCCCCCCCCCCCCCCCCC(=O)OCCCCCCCCCCCCCC(C)C,0.0073% (inactive),
C=CC(=O)N1CCOCC1,-3.69% (inactive),
CCCC(C)C(=O)O (stereo not given),,18.5 µM (active)
CN(C)C(=O)Nc1ccccc1,11.2% (inactive),
C=C(C)C(=O)OCCCCCCCCCCCCCCCCCC,3.91% [at 19 µM] (inactive),
CCCCCCCCCCCl,20.5% (inactive),
O=C1C(CCS(=O)c2ccccc2)C(=O)N(c2ccccc2)N1c1ccccc1 (stereo not given),0.87% [at 42.5 µM] (inactive),
COC(=O)CCCCCCCCC(=O)OC,-3.22% (inactive),
CCC(C(=O)NC(N)=O)c1ccccc1 (stereo not given),19.2% (inactive),
CC(C)N1C(=O)c2ccccc2C1=O,12.1% (inactive),
CCCCCCC(CCCCCCCCCCC(=O)OCC(COC(C)=O)OC(C)=O)OC(C)=O (stereo not given),1.03% [at 42.5 µM] (inactive),
CCOC(=O)Nc1ccc2c(c1)N(C(=O)CCN1CCOCC1)c1ccccc1S2,1.5% [at 42.5 µM] (inactive),
CCc1cc(S(=O)(=O)O)c2cc(C(C)C)cccc1-2,4.42% [at 42.5 µM] (inactive),
CNC(=O)c1c(I)c(NC(=O)CCCCC(=O)Nc2c(I)c(C(=O)O)c(I)c(C(=O)NC)c2I)c(I)c(C(=O)O)c1I,6.74% [at 42.5 µM] (inactive),
CCCCCCCCCCCCCCC,8.49% (inactive),
O=S(=O)(O)c1ccccc1O,-0.408% (inactive),
CC(C)CCCC(C)CCCC(C)CCCCC(C)CCCC(C)CCCC(C)C (stereo not given),-1.77% [at 42.5 µM] (inactive),
